Screening data deposited in PubChem by National Center for Advancing Translational Sciences (NCATS).
HTT prom inh: HTT promoter inhibition. HEK293 HTT promoter firefly luciferase reporter, 24 h. Potency, µM (series often up to 57.5 µM), for inactives: top-dose activity change, negative = inhibition, hits mostly inhibitors. 48,000 compounds, 0.93% hits. AID 1508623; further: nearly all actives have a fitted effect of over 50% in size
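HEK293 Fluc reporter, 2,500 cells/well, 24 h pre-culture; cpds up to 57.5 uM final, 24 h 37 degrees C; Dual-Glo, 10 min RT; normalized vehicle = 0%, zero RLU = -100%.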
NTMT1 inh: blocks human N-terminal methyltransferase 1 activity. AID 1645870. Potency, µM (highest dose often 114 µM), inactives show at the top dose activity change, negative = inhibition, usual class: inhibitors. 59,000 compounds, 2.5% hits. Q9BV86. NTMT1 MTase-Glo SAH luminescence, purified enzyme;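 further: plate controls were DMSO vehicle for no effect and no enzyme for full effect; nearly all actives have a fitted effect of over 65% in size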
Target sequence (Q9BV86 whole entry, looked up): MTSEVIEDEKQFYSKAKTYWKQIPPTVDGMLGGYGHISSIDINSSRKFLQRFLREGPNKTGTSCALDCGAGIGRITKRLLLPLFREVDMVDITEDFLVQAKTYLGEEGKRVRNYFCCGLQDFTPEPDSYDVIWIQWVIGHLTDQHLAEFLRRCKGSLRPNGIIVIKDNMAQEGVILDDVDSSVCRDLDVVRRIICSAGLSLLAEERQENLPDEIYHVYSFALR
HTT-AS promoter: HTT-AS promoter activation. HEK293 HTT-AS promoter firefly luciferase reporter, 24 h; response scale: percent change from vehicle, -100% = no light. Potency, µM (highest dose often 57.5 µM), for inactives: at the highest dose activity change, positive = activation, usual class: activators. 48,000 compounds, 0.24% hits; further: nearly all actives have a fitted effect of over 55% in size
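Quantitative HTS used concentration series of up to 57.5 uM final on HEK293 luciferase reporter cells, 24 h at 37 degrees C. Readout was Dual-Glo firefly luminescence.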
An asterisk follows results filed as active; ? = inconclusive; / = no result given; ! = repeats disagree; [ ] = dose if it differs, or a comment. This is one part of a sample in which hits are shown more often than they occur. The call rests on the fitted dose curve; in most records, active means well fitted curve in the direction sought with a large enough effect; inconclusive means small, poorly fitted or top-dose-only effect, or another doubt; inactive means no such curve, though single readings can be large; an effect the other way counts as inactive or inconclusive. Potency means the concentration at half of the fitted maximal effect.

SMILES	HTT prom inh	NTMT1 inh	HTT-AS promoter
Cc1nnc(NC(=O)c2cccn(Cc3cccc(Cl)c3)c2=O)s1	27.1%	-8.9%	1.4%
Oc1ccc([C@H]2CNCc3c2ccc(O)c3O)cc1O	0.3%	2.82µM*	-8.4%
Oc1cccc2cc(N3CCNCC3)cnc12	/	0.3%	/
CN1C(=O)[C@@H](NC(=O)[C@H](CCC(F)(F)F)[C@H](CCC(F)(F)F)C(N)=O)N=C(c2ccccc2)c2ccccc21	/	5.3%	/
CN1C(=O)C(Cc2ccc3ccccc3c2)N=C(c2ccc(O)cc2)c2cc(Cl)ccc21 (stereo not given)	/	-14.1%[57.5 µM]	/
CC(C)(NC(=O)[C@@H](N)Cc1ccc(O)cc1)C(=O)N[C@@H](Cc1cc2ccccc2[nH]1)C(=O)N[C@@H](Cc1ccccc1)C(=O)O	/	-13.2%[12.6 µM]	/
CCOc1ccc(CCNC(=O)c2cc3cnccc3n2Cc2cccc(C)c2)cc1OCC	/	-16.4%[57.5 µM]	/
N#Cc1cn([C@@H]2O[C@H](CO)[C@H](O)[C@@H]2O)c2ncnc(N)c12	/	8.91µM*	/
CCOc1ccc(CN(CCc2ccc3c(c2)OCO3)Cc2cccc(Br)c2)cc1	0.0%	8.91µM*	-12.3%
Cc1[nH]ncc1-c1cc2nc([C@@H]3CC4CCN3CC4)[nH]c(=O)c2s1	/	12.4%	/
Cc1cc(SCc2sc(-c3ccc(C(F)(F)F)c(F)c3)nc2C)ccc1OCC(=O)O	16.7%	70.8µM*!	?
COC[C@H]1OC(=O)c2coc3c2[C@@]1(C)C1=C(C3=O)[C@@H]2CC[C@H](O)[C@@]2(C)C[C@H]1OC(C)=O	/	-2.2%	/
N#Cc1ccc(NC(=O)Nc2nnc(-c3ccncc3)s2)cc1C(F)(F)F	/	-15.4%	/
CCCCCCCCCC(CC)c1ccc(S(=O)(=O)O)cc1 (stereo not given)	12.4%[116 µM]	10µM*	-17.0%[116 µM]
C[C@@H]1O[C@@H](OC2CCC3(C=O)C(CCC4C3CCC3(C)C(C5=CC(=O)OC5)C(O)CC43O)C2)[C@H](O)[C@H](O)[C@H]1O[C@@H]1O[C@H](CO)[C@@H](O)[C@H](O)[C@H]1O (stereo not given in full)	/	9.7%[12.6 µM]	/
COc1cc(C)[nH]c(=O)c1CNC(=O)c1c(C)n([C@H](C)C2CCN(CC(F)(F)F)CC2)c2ccccc12	/	-2.2%	/
CC1=CC2/C=C(\C)CCCC(O)/C=C/C(=O)OC23C(=O)NC(CC(C)C)C3C1C (stereo not given)	/	11.7%[29.8 µM]	/
CC(C)(NC(=O)O[C@@H]1CN2CCC1CC2)c1csc(-c2ccc(F)cc2)n1	/	-91.4%	/
CCCCCCCCCCCC[N+](C)(C)CCOc1ccccc1	?	?	-35.5%
O=C(CBr)Nc1ccc(Cl)cc1C(=O)c1ccccc1F	-4.8%	14.1µM*	-11.7%
O=C(Nc1ccc(Br)cc1C(=O)c1ccccc1Cl)c1ccccc1F	-11.0%	-17.7%	-11.1%
CC1CCCC(O)CC(=O)Cc2cc(O)cc(O)c2C(=O)O1 (stereo not given)	/	-14.5%[29.8 µM]	/
CCOc1ccc(CN(CCc2ccc3c(c2)OCO3)Cc2cccc(OC)c2)cc1	-29.1%	1.6%	-27.8%
COc1ccc(NC(=O)c2cccn(Cc3ccc(Cl)cc3)c2=O)c(OC)c1	12.6µM*	-20.0%	-49.7%
CC1(C)C(=O)N(c2ccc(C#N)c(C(F)(F)F)c2)C(=S)N1Cc1ccc(-c2cn[nH]n2)cc1	/	24.5%	/
SMILES	HTT prom inh	NTMT1 inh	HTT-AS promoter
COc1cc(O)c2c(c1)CCC[C@@H](O)[C@H](O)C(=O)/C=C\C[C@H](C)OC2=O	/	10µM*	/
CCOC(=O)c1ccc(NC(=O)CSc2nc3c(cc2C#N)N2CCC3CC2)cc1	-27.0%	-7.8%	-19.7%
N#Cc1cc2c(nc1SCC(=O)Nc1ccc(OC(F)(F)F)cc1)C1CCN2CC1	28.2µM*	6.2%	-51.1%
Cc1cc(C)c(OP(=O)(OCc2c(-c3ccccc3)no[n+]2[O-])Oc2c(C)cc(C)cc2C)c(C)c1	/	-4.7%	/
N#CC(OC1OC(COC2OC(CO)C(O)C(O)C2O)C(O)C(O)C1O)c1ccccc1 (stereo not given)	/	16.3%[29.8 µM]	/
N#Cc1ccc(NC(=O)Nc2nnc(-c3ccncc3)s2)cc1Cl	/	-9.1%	/
O=C(NCCCNc1nc(Nc2ccc(N3CCOCC3)cc2)ncc1C1CC1)C1CCC1	/	-28.4%	/
CCOc1ccc(CCNC(=O)c2cc3ccccc3n2Cc2cccc(C)n2)cc1OCC	/	13.5%	/
CCCCCCCCCCCCCCCC[N+](C)(C)C	?	25.1µM*	-36.5%
CCOc1ccc(NC(=O)c2cccn(Cc3cccc(Cl)c3)c2=O)cc1	15.8µM*	8.5%	-33.5%
COc1ccc(NC(C)=O)cc1NC(=O)c1cccn(Cc2ccccc2)c1=O	-12.2%	-1.0%	10.4%
CN(C)C(=S)SSC(=S)N(C)C	-28.3%	7.94µM*	-43.5%
